Measured values as given in PubChem BioAssay AID2205 (University of Pittsburgh Molecular Library Screening Center, 2009).
Screen size: about 200,000 compounds; about 1,600 (0.8%) were called active. This is one part of a sample in which actives are shown more often than they occur.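 Rule for the calls: active = plate Z-score above 3 for both tubulin-high and condensed-nucleus cell shares, with cell loss under 80%, at 10 µM; inactive = the rest, inconclusive results apart.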

Test: tubulin staining increase by stabilizing compounds – imaging, high-content imaging, primary screen (AID 2205);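 for % tubulin-high responders: anti alpha tubulin signal scored within the nucleus-defined area of each cell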;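 for toxicity: 0% = mean cell density of plate MIN control wells and 100% = no cells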
Details: HeLa tubulin immunostaining HCS, 24 h, at 10 µM; % Hoechst-high responders: measured here: nuclear condensation Hoechst responders, stronger effect = higher value, share of cells brighter than vehicle mean+2SD; % tubulin-high responders: stronger effect = higher value, share of cells brighter than vehicle mean+2SD; toxicity: measured here: cytotoxicity by cell density

| Compound | % Hoechst-high responders | % tubulin-high responders | toxicity |
| --- | --- | --- | --- |
| CN1CCN(c2ccc(NC(=O)c3ccc4c(c3)[nH]c(=O)n4Cc3ccc(F)cc3)cc2)CC1 | 2.93% | 3.59% (inactive) | 6.48% |
| CCS(=O)(=O)Nc1ccc(C2=NN(C(C)=O)C(c3cccs3)C2)cc1 (stereo unspecified) | 60.7% | 26.1% (active) | 26.6% |
| CCn1c(/C=C/Nc2ccccc2)[n+](CC)c2ccc(C(=O)OCC(F)(F)F)cc21 | 3.06% | 2.82% (inactive) | 0.486% |
| Cc1nn(C)cc1/C=N/NC(=O)c1sc2ccccc2c1Cl | 0.999% | 1.5% (inactive) | 12.2% |
| COc1ccc(N2CCN(C(=O)CCSCc3ccccc3F)CC2)cc1 | 1.53% | 3.62% (inactive) | 4.73% |
| O=[N+]([O-])c1ccc(Sc2n[nH]c(-c3ccco3)n2)nc1 | 1.75% | 2.25% (inactive) | 7.26% |
| c1ccc(C2CNCc3c2ccc2ccccc32)cc1 (stereo unspecified) | 32.1% | 14% (active) | 25.9% |
| COc1ccccc1OCCNC(=O)c1cc([N+](=O)[O-])cc([N+](=O)[O-])c1 | 1.79% | 2.35% (inactive) | 4.5% |
| Cc1ccc2nc(-c3ccncc3)cc(C(=O)Nc3ccc(OC(F)F)cc3)c2c1 | 37% | 13.9% (active) | 27.1% |
| COc1cccc(-n2c(SCC(=O)NC3CCCCC3)nc3n[nH]c(C)c3c2=N)c1 | 11.3% | 18.4% (active) | 62.6% |
| O=C(NNc1ccccn1)c1ccc(Cl)nc1 | 2.04% | 3.3% (inactive) | 8.78% |
| CCOC(=O)N1CCN(S(=O)(=O)c2ccc(C(=O)Nc3ccc(F)cc3F)cc2)CC1 | 35.2% | 29.1% (active) | 67.6% |
| O=C(COC(=O)c1cnc(Cl)c(Cl)c1)NCc1ccco1 | 2.45% | 2.71% (inactive) | 7.79% |
| CCOc1[nH]n(-c2ccc(Cl)cc2)c(=O)c1C=Nc1ccc(O)cc1 | 12.9% | 33.2% (active) | 43.1% |
| O=c1ccc2cc(S(=O)(=O)N3CCN(c4ccccc4)CC3)ccc2o1 | 1.39% | 0.945% (inactive) | 5.98% |
| CCOc1cccc(C(=O)Nc2nnc(-c3cccs3)s2)c1 | 2.31% | 1.76% (inactive) | 5.03% |
| COC(=O)c1cc(C(=O)N(Cc2ccccc2)c2ccccn2)cc([N+](=O)[O-])c1 | 2.13% | 3.91% (inactive) | 2.76% |
| CC(/C=N/NC(=O)c1ccncc1)=C\c1ccco1 | 2.03% | 3.19% (inactive) | 5.26% |
| CN(CC(=O)NC1CCCC1)S(=O)(=O)c1cnc[nH]1 | 1.61% | 4.66% (inactive) | 8.08% |
| CC(C)CNC(=O)CC(NCC(C)C)C(=O)O (stereo unspecified) | 2.02% | 2.59% (inactive) | 6.47% |
| CC1(C)CC(=O)C(CC(=O)N2CCC(Cc3ccccc3)CC2)C(=O)C1 | 2.54% | 4.67% (inactive) | 7.14% |
| COc1cccc(C(=O)Nc2ccc(N3CCCC3)cc2)c1 | 30.7% | 25.7% (active) | 50.6% |
| O=C(CCn1ccc([N+](=O)[O-])n1)Nc1nccs1 | 2.43% | 6.18% (inactive) | 8.86% |
| CC(C)C(=O)NC(=S)Nc1ccccc1F | 1.63% | 3.48% (inactive) | 5.15% |
| Cc1cccc(C(=O)Nc2ccccc2C(=O)NCc2cccnc2)c1 | 2.76% | 2.92% (inactive) | 4.59% |
| CCC(=O)/C(=C(/O)c1ccccc1)c1nc2ccccc2[nH]1 | 1.47% | 1.53% (inactive) | 1.79% |

| Compound | % Hoechst-high responders | % tubulin-high responders | toxicity |
| --- | --- | --- | --- |
| O=C(/C=C/c1cccs1)NCc1cccnc1 | 2.05% | 2.55% (inactive) | 5.06% |
| COc1ccccc1-c1nc(C#N)c(N2CCC(C(N)=O)CC2)o1 | 1.21% | 0.805% (inactive) | 3.26% |
| CC(C)Cc1nc(Nc2ccc(S(=O)(=O)N3CCCC3)cc2)c2nnn(Cc3ccccc3)c2n1 | 2.68% | 3.7% (inactive) | 11.3% |
| Fc1ccc2c(c1)C(c1cccnc1)=NNC(c1cccs1)=N2 | 34.4% | 13.2% (active) | 33.1% |
| CC(C(=O)NCC1CCCCC1)N(C)Cc1cccc(Cl)c1 (stereo unspecified) | 0.921% | 4.54% (inactive) | 21.1% |
| CCCC(=O)Nc1nc2ccc(NC(=O)c3cccnc3)cc2s1 | 19.5% | 35.9% (active) | 55.8% |
| CC(C)n1c(=O)[nH]c2cc(C(=O)Nc3ccccc3)ccc21 | 0.954% | 1.61% (inactive) | 1.51% |
| CCOC(=O)N1CCN(C(=O)c2ccccc2N(Cc2ccccc2)S(=O)(=O)c2ccc(OC)cc2)CC1 | 60.4% | 17.8% (active) | 42.6% |
| COc1ccc(-c2csc(Nc3ccc(O)cc3)n2)cc1 | 4.55% | 6.13% (inactive) | 2.94% |
| Cc1ccc(Nc2ccccc2N)cc1 | 19% | 25.1% (active) | 21.1% |
| COc1cccc2cc(S(=O)(=O)c3ccc(C)cc3)/c(=N/NS(=O)(=O)c3ccc(C)cc3)oc12 | 2.11% | 3.76% (inactive) | 4.71% |
| Cc1ccc(COc2ccc(/C=N/NC(=O)CN3CCCCC3)cc2)cc1 | 2.2% | 1.76% (inactive) | 4.99% |
| FC(F)(F)c1nnc2ccc(N3CCN(c4ccccc4)CC3)nn12 | 1.98% | 0.88% (inactive) | 7.36% |
| C[n+]1ccccc1C1CCCC/C1=N\Nc1ccc([N+](=O)[O-])cc1[N+](=O)[O-] (stereo unspecified) | 1.98% | 5.56% (inactive) | 5.84% |
| Cc1nn(-c2ccccc2)c(-n2cccc2)c1C(=O)O | 3.22% | 2.89% (inactive) | 10.5% |
| CCCC(=O)Nc1nc2ccc(NC(=O)c3c(F)c(F)c(OC)c(F)c3F)cc2s1 | 44.1% | 12.2% (active) | 35.6% |
| Cc1cc(NC(=O)CSc2nc(C(C)C)nc3sc4c(c23)CCC(C)C4)no1 (stereo unspecified) | 2.02% | 5.74% (inactive) | 9.29% |
| O=c1cc(N2CCCCC2)c(-c2ccccc2)nn1Cc1cccc(F)c1 | 0.91% | 7.03% (inactive) | 4.95% |
| COC(=O)c1ccc(NCC(=O)N2CCCCCC2)cc1 | 2.09% | 3.14% (inactive) | 2.78% |
| CCOc1ccc(NC(=O)COc2ccc(C(=O)NC3CCCc4ccccc43)cc2OC)cc1 (stereo unspecified) | 2.51% | 5.53% (inactive) | 4.7% |
| O=C(CN1CCC(O)(c2ccccc2)CC1)Nc1ccc2c(c1)OCCO2 | 1.61% | 5.34% (inactive) | 10.9% |
| Cc1cccc(C)c1NC(=O)C(c1ccccc1)N1CC(=O)Nc2ccccc21 (stereo unspecified) | 2.09% | 3.96% (inactive) | 8.51% |
| CCCCC(=O)NNC(=S)NC(=O)C(c1ccccc1)c1ccccc1 | 1.83% | 2.83% (inactive) | 2.74% |
| CN(C)CCCn1c(SCCN2C(=O)c3ccccc3C2=O)nc2ccccc2c1=O | 1.95% | 2.16% (inactive) | 6.21% |
| CC(=O)N1C(=O)/C(=C2\SC(=S)N(NC(=O)c3ccc(O)cc3)C2=O)c2ccccc21 | 2.97% | 2.55% (inactive) | 3.4% |
| C=C(C)COc1ccc(-c2n[nH]c(C)c2-c2ccccc2OC)c(O)c1 | 4.86% | 6.2% (inactive) | 5.28% |
